# ± gives the standard deviation of the averaged measurements. About 5,400 targets were measured; listed, in parts, are those with the largest changes and a random draw of the rest.
# Compound: Nc1nc2c(ncn2[C@@H]2O[C@H](COP(=O)(O)OP(=O)(O)OP(=O)(O)O)[C@@H](O)[C@H]2O)c(=O)[nH]1 [guanosine triphosphate]
# Assay: NP40-soluble protein abundance relative to vehicle (solubility fold change) (ratio); higher = more soluble protein in presence of GTP
# Conditions: concentration: 6mM
# Outline: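 Eight concentrations, 0.1 to 10 mM, were tested on Jurkat crude lysate for 10 min at room temperature and then 3 min at 37 °C, in three independent experiments. The lysate was solubilised with 0.8% NP40 and benzonase, ultracentrifuged, and the supernatant TMT-labelled for LC-MS/MS. Each value is the fold change against the detergent-processed vehicle in its own replicate, from vsn-normalised intensities.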
# UniProt Q9H0F7, sequence (Q9H0F7 whole entry, one chain of several): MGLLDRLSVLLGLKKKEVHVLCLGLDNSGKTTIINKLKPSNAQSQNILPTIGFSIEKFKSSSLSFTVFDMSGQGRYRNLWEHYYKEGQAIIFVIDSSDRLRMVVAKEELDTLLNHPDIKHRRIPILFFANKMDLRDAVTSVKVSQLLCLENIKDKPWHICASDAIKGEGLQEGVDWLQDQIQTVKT
# UniProt Q9C0B5, sequence (Q9C0B5 whole entry): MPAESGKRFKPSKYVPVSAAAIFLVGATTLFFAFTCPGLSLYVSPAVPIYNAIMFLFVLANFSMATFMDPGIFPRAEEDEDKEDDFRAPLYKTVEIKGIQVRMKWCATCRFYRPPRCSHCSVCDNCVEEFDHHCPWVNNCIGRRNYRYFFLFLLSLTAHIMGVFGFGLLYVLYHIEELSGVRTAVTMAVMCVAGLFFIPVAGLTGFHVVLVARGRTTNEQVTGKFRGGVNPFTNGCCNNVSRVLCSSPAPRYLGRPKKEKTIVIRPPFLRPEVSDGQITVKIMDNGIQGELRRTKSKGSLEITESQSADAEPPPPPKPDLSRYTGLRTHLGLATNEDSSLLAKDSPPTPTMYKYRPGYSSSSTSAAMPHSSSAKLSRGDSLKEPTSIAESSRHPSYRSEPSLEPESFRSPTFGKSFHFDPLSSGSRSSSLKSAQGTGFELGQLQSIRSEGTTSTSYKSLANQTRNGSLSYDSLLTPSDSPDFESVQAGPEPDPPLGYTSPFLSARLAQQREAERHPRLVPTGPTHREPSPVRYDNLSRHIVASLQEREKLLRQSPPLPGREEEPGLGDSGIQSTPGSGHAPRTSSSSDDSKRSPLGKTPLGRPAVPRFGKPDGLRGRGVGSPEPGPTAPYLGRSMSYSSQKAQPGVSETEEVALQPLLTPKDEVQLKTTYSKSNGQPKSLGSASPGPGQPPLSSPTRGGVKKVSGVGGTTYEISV
# UniProt Q9NVR5, sequence (Q9NVR5 whole entry): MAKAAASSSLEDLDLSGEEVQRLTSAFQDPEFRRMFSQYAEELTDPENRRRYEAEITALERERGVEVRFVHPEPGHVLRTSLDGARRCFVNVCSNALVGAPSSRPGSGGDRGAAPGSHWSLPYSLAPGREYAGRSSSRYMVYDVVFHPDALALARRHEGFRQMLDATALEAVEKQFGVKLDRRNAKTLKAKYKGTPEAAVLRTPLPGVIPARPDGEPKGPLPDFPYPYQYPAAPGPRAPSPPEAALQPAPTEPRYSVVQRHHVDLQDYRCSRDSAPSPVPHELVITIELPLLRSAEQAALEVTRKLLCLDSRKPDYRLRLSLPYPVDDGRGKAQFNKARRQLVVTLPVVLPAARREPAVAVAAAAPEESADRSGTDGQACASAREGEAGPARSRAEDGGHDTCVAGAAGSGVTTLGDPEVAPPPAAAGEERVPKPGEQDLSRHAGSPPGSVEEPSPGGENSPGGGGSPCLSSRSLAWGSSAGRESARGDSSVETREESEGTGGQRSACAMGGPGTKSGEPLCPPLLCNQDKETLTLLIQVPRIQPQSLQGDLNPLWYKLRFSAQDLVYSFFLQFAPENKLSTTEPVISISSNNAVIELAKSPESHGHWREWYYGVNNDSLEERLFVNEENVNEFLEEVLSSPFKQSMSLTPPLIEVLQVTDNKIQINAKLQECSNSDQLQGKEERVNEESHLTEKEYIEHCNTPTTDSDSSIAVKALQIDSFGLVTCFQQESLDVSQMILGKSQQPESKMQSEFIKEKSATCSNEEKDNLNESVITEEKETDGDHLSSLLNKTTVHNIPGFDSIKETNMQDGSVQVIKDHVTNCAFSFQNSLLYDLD
# UniProt Q9NX05, sequence (Q9NX05 whole entry): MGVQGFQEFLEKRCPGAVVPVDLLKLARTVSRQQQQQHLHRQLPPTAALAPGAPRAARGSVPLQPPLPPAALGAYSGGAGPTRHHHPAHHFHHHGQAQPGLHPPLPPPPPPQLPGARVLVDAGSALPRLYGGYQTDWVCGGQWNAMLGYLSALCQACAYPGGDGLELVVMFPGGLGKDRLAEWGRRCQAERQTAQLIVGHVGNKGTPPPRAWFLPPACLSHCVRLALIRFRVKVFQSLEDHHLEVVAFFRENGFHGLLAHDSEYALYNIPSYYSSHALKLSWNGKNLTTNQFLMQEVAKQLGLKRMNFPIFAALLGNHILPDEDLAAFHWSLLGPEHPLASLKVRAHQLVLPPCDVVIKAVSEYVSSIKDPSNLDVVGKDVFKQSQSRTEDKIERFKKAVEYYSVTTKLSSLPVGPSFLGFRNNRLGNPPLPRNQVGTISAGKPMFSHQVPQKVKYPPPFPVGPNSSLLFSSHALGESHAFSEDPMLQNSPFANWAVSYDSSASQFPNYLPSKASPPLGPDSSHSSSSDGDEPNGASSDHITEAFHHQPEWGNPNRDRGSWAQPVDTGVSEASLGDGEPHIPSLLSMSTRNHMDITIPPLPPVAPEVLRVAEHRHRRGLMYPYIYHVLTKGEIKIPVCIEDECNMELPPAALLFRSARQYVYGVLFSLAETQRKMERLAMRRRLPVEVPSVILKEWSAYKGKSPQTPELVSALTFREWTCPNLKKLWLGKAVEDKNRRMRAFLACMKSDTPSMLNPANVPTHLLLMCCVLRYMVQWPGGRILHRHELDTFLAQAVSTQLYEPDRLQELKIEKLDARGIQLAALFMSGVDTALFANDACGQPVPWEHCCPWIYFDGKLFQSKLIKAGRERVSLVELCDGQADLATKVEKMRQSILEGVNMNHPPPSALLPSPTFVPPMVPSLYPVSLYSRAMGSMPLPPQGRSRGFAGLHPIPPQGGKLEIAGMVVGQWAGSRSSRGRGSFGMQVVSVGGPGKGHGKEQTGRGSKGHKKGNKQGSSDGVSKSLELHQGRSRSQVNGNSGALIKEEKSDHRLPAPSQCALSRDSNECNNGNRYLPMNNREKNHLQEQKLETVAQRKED
# UniProt Q9Y2A7, sequence (Q9Y2A7 whole entry): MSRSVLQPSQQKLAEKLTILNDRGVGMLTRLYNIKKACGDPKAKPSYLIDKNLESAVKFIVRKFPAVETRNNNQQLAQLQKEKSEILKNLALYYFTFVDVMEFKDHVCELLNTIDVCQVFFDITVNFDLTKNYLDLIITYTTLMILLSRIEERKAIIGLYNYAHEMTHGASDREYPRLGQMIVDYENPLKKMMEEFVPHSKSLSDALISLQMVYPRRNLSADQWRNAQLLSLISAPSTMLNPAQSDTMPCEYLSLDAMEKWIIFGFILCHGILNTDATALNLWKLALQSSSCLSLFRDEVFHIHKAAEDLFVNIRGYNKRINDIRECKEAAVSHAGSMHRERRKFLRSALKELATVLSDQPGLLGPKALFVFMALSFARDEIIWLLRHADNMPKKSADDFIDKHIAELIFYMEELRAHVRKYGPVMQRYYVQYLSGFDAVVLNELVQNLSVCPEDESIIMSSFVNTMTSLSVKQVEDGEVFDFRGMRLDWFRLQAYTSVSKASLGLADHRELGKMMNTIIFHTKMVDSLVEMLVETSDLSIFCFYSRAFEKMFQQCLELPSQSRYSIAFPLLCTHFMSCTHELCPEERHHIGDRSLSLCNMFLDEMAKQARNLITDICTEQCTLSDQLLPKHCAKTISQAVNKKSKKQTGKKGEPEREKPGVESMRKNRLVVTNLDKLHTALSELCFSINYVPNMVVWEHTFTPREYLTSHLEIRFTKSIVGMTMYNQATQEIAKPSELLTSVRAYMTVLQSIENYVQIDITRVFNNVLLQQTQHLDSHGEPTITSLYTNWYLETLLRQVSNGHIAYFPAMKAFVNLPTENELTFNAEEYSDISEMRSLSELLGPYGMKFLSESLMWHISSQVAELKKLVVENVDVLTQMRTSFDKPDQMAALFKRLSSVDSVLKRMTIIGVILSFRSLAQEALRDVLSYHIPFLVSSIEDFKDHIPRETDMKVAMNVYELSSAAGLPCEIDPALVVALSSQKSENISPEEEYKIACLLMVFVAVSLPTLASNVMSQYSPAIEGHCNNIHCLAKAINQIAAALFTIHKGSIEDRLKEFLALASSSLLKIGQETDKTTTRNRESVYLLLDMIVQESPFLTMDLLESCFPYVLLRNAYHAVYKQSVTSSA
# UniProt Q9H832, sequence (Q9H832 whole entry): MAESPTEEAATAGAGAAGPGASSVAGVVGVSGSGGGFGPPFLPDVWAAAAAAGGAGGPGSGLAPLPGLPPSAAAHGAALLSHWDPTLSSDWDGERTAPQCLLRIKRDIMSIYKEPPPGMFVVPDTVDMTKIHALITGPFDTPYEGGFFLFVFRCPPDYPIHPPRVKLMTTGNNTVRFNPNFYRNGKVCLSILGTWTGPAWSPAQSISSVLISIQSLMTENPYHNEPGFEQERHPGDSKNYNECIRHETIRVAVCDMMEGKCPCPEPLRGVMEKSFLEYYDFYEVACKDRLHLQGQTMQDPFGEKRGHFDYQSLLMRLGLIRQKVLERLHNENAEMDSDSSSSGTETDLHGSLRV
# UniProt Q9Y217, sequence (Q9Y217 whole entry): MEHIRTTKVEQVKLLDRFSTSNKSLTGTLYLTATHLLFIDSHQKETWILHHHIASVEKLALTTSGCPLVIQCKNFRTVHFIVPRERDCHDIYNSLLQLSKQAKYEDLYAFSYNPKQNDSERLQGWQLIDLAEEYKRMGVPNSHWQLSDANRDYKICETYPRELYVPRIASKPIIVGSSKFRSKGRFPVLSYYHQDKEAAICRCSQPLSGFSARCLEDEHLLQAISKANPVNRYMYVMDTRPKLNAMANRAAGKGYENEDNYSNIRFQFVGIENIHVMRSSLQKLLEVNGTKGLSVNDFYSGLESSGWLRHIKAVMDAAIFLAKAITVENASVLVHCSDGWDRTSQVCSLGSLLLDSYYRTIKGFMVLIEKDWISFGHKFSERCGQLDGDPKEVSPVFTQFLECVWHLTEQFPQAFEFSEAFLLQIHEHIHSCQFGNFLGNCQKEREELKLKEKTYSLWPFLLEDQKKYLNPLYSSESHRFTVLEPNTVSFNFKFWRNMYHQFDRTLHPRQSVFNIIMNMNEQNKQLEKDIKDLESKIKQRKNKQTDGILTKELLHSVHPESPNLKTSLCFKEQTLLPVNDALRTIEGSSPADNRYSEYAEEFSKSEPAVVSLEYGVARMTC
# UniProt Q9Y333, sequence (Q9Y333 whole entry): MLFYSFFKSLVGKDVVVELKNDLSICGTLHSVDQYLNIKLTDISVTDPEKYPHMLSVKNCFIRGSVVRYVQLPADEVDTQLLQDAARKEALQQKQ
row,Target,NP40-soluble protein abundance
1,UniProt Q9UKV8,1.07 ± 0.078
2,FBXO28 (UniProt Q9NVF7),1.47 ± 0.12
3,BOLA1 (UniProt Q9Y3E2),0.933 ± 0.059
4,UniProt Q969P0|Q969P0-3,0.932 ± 0.049
5,FAM117A (UniProt Q9C073),1.02 ± 0.037
6,X5CMH5 (UniProt Q03519),0.951 ± 0.051
7,UniProt Q9UKZ1,1.24 ± 0.11
8,FAM120C (UniProt Q9NX05),1.18 ± 0.077
9,UniProt Q9H0F7|Q9H0F7-2|A0A0J9YXT0,0.904 ± 0.032
10,ZHX3 (UniProt Q9H4I2),1.01 ± 0.079
11,EXOSC4 (UniProt Q9NPD3),1.12 ± 0.095
12,UniProt Q9NVR5,0.931 ± 0.13
13,CBX8 (UniProt Q9HC52),1.61 ± 0.15
14,VPS35 (UniProt Q96QK1),0.912 ± 0.086
15,XRN2 (UniProt Q9H0D6),0.986 ± 0.027
16,UniProt Q9UMX0|Q9UMX0-2,0.994 ± 0.039
17,UniProt Q9Y3L3|Q9Y3L3-2,0.991 ± 0.052
18,UniProt Q9Y6A4,0.964 ± 0.087
19,UniProt Q96B97|Q96B97-2,0.935 ± 0.098

row,Target,NP40-soluble protein abundance
1,UTP18 (UniProt Q9Y5J1),1.3 ± 0.044
2,UniProt Q9UJ83|Q9UJ83-2|Q9UJ83-3,0.958 ± 0.08
3,UniProt Q99707|Q99707-2,0.965 ± 0.0072
4,UniProt Q9Y333,0.989 ± 0.13
5,UniProt Q9NW08|Q9NW08-2,1.16 ± 0.19
6,MTMR6 (UniProt Q9Y217),0.907 ± 0.0098
7,CLIC4 (UniProt Q9Y696),0.909 ± 0.1
8,UniProt Q9UJX5|Q9UJX5-3|Q9UJX5-2,1.23 ± 0.32
9,UniProt Q9C0B5|Q9C0B5-2,0.909 ± 0.019
10,NOP58 (UniProt Q9Y2X3),1.58 ± 0.13
11,UniProt Q9BX67,0.88 ± 0.086
12,UniProt Q9NY12|Q9NY12-2,1.72 ± 0.19
13,LARS (UniProt Q9P2J5),1.21 ± 0.28
14,DDX18 (UniProt Q9NVP1),1.55 ± 0.061
15,ATP6V1D (UniProt Q9Y5K8),1.03 ± 0.05
16,AFG3L2 (UniProt Q9Y4W6),0.987 ± 0.04
17,UniProt Q9H832|Q9H832-2,0.934 ± 0.043
18,UniProt Q9Y2A7|Q9Y2A7-2,0.9641 ± 0.0054
19,SMARCD1 (UniProt Q96GM5),1.18 ± 0.19

# Same assay, conditions: concentration: 8mM
row,Target,NP40-soluble protein abundance
1,UniProt Q9UKV8,1.07 ± 0.057
2,FBXO28 (UniProt Q9NVF7),1.42 ± 0.28
3,BOLA1 (UniProt Q9Y3E2),0.903 ± 0.038
4,UniProt Q969P0|Q969P0-3,0.953 ± 0.053
5,FAM117A (UniProt Q9C073),1.1 ± 0.056
6,X5CMH5 (UniProt Q03519),0.934 ± 0.015
7,UniProt Q9UKZ1,1.29 ± 0.15
8,FAM120C (UniProt Q9NX05),1.25 ± 0.08
9,UniProt Q9H0F7|Q9H0F7-2|A0A0J9YXT0,0.864 ± 0.061
10,ZHX3 (UniProt Q9H4I2),1.05 ± 0.07
11,EXOSC4 (UniProt Q9NPD3),1.11 ± 0.089
12,UniProt Q9NVR5,0.869 ± 0.086
13,CBX8 (UniProt Q9HC52),1.74 ± 0.17
14,VPS35 (UniProt Q96QK1),0.833 ± 0.048
15,XRN2 (UniProt Q9H0D6),1 ± 0.039
16,UniProt Q9UMX0|Q9UMX0-2,1.02 ± 0.053
17,UniProt Q9Y3L3|Q9Y3L3-2,0.958 ± 0.019
18,UniProt Q9Y6A4,1.01 ± 0.05
19,UniProt Q96B97|Q96B97-2,0.982 ± 0.11

row,Target,NP40-soluble protein abundance
1,UTP18 (UniProt Q9Y5J1),1.37 ± 0.17
2,UniProt Q9UJ83|Q9UJ83-2|Q9UJ83-3,0.926 ± 0.021
3,UniProt Q99707|Q99707-2,0.928 ± 0.023
4,UniProt Q9Y333,0.962 ± 0.089
5,UniProt Q9NW08|Q9NW08-2,1.13 ± 0.18
6,MTMR6 (UniProt Q9Y217),0.947 ± 0.034
7,CLIC4 (UniProt Q9Y696),0.973 ± 0.12
8,UniProt Q9UJX5|Q9UJX5-3|Q9UJX5-2,1.2 ± 0.23
9,UniProt Q9C0B5|Q9C0B5-2,1.02 ± 0.03
10,NOP58 (UniProt Q9Y2X3),1.77 ± 0.11
11,UniProt Q9BX67,0.953 ± 0.035
12,UniProt Q9NY12|Q9NY12-2,1.9 ± 0.27
13,LARS (UniProt Q9P2J5),1.16 ± 0.24
14,DDX18 (UniProt Q9NVP1),1.69 ± 0.043
15,ATP6V1D (UniProt Q9Y5K8),1.02 ± 0.045
16,AFG3L2 (UniProt Q9Y4W6),0.988 ± 0.02
17,UniProt Q9H832|Q9H832-2,0.91 ± 0.034
18,UniProt Q9Y2A7|Q9Y2A7-2,1.02 ± 0.026
19,SMARCD1 (UniProt Q96GM5),1.15 ± 0.18

# Same assay, conditions: concentration: 10mM
row,Target,NP40-soluble protein abundance
1,UniProt Q9UKV8,1.05 ± 0.061
2,FBXO28 (UniProt Q9NVF7),1.61 ± 0.25
3,BOLA1 (UniProt Q9Y3E2),1.04 ± 0.055
4,UniProt Q969P0|Q969P0-3,0.919 ± 0.077
5,FAM117A (UniProt Q9C073),1.12 ± 0.086
6,X5CMH5 (UniProt Q03519),0.918 ± 0.065
7,UniProt Q9UKZ1,1.36 ± 0.051
8,FAM120C (UniProt Q9NX05),1.25 ± 0.061
9,UniProt Q9H0F7|Q9H0F7-2|A0A0J9YXT0,0.882 ± 0.065
10,ZHX3 (UniProt Q9H4I2),1.05 ± 0.11
11,EXOSC4 (UniProt Q9NPD3),1.16 ± 0.054
12,UniProt Q9NVR5,0.906 ± 0.082
13,CBX8 (UniProt Q9HC52),1.86 ± 0.23
14,VPS35 (UniProt Q96QK1),0.868 ± 0.093
15,XRN2 (UniProt Q9H0D6),0.982 ± 0.028
16,UniProt Q9UMX0|Q9UMX0-2,1.01 ± 0.039
17,UniProt Q9Y3L3|Q9Y3L3-2,1.01 ± 0.034
18,UniProt Q9Y6A4,0.957 ± 0.11
19,UniProt Q96B97|Q96B97-2,0.966 ± 0.12

row,Target,NP40-soluble protein abundance
1,UTP18 (UniProt Q9Y5J1),1.57 ± 0.17
2,UniProt Q9UJ83|Q9UJ83-2|Q9UJ83-3,0.9129 ± 0.0074
3,UniProt Q99707|Q99707-2,0.927 ± 0.029
4,UniProt Q9Y333,0.963 ± 0.059
5,UniProt Q9NW08|Q9NW08-2,1.09 ± 0.17
6,MTMR6 (UniProt Q9Y217),0.913 ± 0.042
7,CLIC4 (UniProt Q9Y696),0.866 ± 0.08
8,UniProt Q9UJX5|Q9UJX5-3|Q9UJX5-2,1.13 ± 0.17
9,UniProt Q9C0B5|Q9C0B5-2,0.997 ± 0.029
10,NOP58 (UniProt Q9Y2X3),2.07 ± 0.16
11,UniProt Q9BX67,0.897 ± 0.06
12,UniProt Q9NY12|Q9NY12-2,2.35 ± 0.49
13,LARS (UniProt Q9P2J5),1.09 ± 0.23
14,DDX18 (UniProt Q9NVP1),1.94 ± 0.066
15,ATP6V1D (UniProt Q9Y5K8),0.992 ± 0.018
16,AFG3L2 (UniProt Q9Y4W6),0.938 ± 0.014
17,UniProt Q9H832|Q9H832-2,0.963 ± 0.064
18,UniProt Q9Y2A7|Q9Y2A7-2,0.973 ± 0.011
19,SMARCD1 (UniProt Q96GM5),1.16 ± 0.17

# From the supplement of paper PMC6411743
